High-throughput results (PubChem)
Rows were chosen to be rich in hits. Some 9.4% of all compounds tested hit in one or more screens of this group.
HttQ103 aggreg: mutant huntingtin aggregation inhibition. PC12 HttQ103-GFP aggregates, Acumen cytometry, 40 h. Potency, µM (doses to about 46.1 µM), for inactives: at the highest dose activity change, negative = inhibition, actives largely listed as inhibitors. 220,000 compounds, 1.1% hits; also: potency is read from the fitted curve at half-maximal effect; % is scaled to controls: 0 for no effect and ±100 for the full control effect; nearly all actives have a fitted effect of over 60% in size
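Aggregates are detected as GFP objects 1–25 µm with signal 6 STDEV over background in lysates of induced PC12 cells. These carry Huntingtin exon 1 with 103 glutamines fused to GFP under an ecdysone promoter; compounds titrated.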
IMPase Li cell: membrane-permeable IMPase blocker, potentiated with lithium; CHO-M1 cells, IP1 TR-FRET (IP-One), carbachol + lithium; Potency, µM (doses to about 59.4 µM), for inactives: at the highest dose activity, negative = IMPase inhibition, usual class: inhibitors; 210,000 compounds, 0.35% hits;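 also: IP1 builds up when IMPase is blocked and the TR-FRET signal falls; potency is read from the fitted curve at half-maximal effect; plate controls were basal vehicle for no effect and high inhibitor control for full effect; nearly all actives have a fitted effect of over 50% in size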
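Concentration–response in CHO-M1 cells, lithium-potentiated; 30 min at 37C. IP1 detected by competitive TR-FRET after 10 min lysis at RT. Hill-fitted AC50.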
HTT cytoprotect: Huntington cell model cytoprotection by ATP luminescence | AID 1471 | Potency, µM (doses to about 56.4 µM), for inactives: cytoprotection (ATP increase), usual class: activators | PC12 HTT-Q103 induced, cytoprotection, ATP luminescence, 40 h | 230,000 compounds, 0.14% hits; also: potency is read from the fitted curve at half-maximal effect; % of control where 0% means no effect; nearly all actives have a fitted effect of over 45% in size
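Compounds were screened for protection of PC12 cells against cell death after tebufenozide induction (100 nM final) of mutant Huntingtin exon 1 (Q103) fused to GFP.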
ALDH1A1 block: ALDH1A1 (human) enzyme inhibition; Purified ALDH1A1, NADH fluorescence, propionaldehyde substrate; Potency, µM (top dose mostly 75.3 µM), inactives show at the highest dose activity, negative = inhibition, most hits filed as inhibitors; 220,000 compounds, 7.3% hits; active = well fitted inhibition curve with a large enough effect, not every such curve was filed as active; inconclusive = small, poorly fitted or top-dose-only effect, or another doubt; inactive = no such curve, though single readings can be large or run the other way;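 also: potency is read from the fitted curve at half-maximal effect; plate controls were no enzyme wells and a reference inhibitor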
Target sequence (P00352 whole entry, looked up): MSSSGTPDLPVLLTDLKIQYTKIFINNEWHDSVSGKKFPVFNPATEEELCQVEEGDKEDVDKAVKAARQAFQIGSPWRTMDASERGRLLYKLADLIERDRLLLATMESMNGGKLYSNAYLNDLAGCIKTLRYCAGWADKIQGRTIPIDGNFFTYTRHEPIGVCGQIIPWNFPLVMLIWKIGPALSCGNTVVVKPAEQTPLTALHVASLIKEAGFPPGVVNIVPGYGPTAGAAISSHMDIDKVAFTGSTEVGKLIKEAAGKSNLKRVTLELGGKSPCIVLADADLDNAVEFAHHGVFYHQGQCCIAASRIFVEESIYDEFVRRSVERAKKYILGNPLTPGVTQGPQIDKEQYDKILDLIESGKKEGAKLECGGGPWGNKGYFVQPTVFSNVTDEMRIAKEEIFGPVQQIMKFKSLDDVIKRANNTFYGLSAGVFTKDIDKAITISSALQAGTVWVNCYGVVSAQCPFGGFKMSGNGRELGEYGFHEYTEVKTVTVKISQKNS
IMPase inh: IMPase inhibition in cells; CHO-M1 cells, IP1 accumulation, HTRF TR-FRET ratio; AID 901; P97697; 120,000 tested, under 10 active; inhibition (IP1 accumulation), % at 46.1 µM; active = well fitted curve in the direction sought with a large enough effect in the signal ratio, not every such curve was filed as active; inconclusive = small, poorly fitted or top-dose-only effect, or a change in a side signal; inactive = no such curve, though single readings can be large or run the other way; the % refers to the signal ratio;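 also: cells stimulated with carbachol in lithium chloride buffer; plate controls were DMSO basal wells for no effect and reference inhibitor wells for full effect; higher means more IMPase inhibition seen as more IP1 and lower FRET ratio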
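Elevated IP1 in lysates lowers TR-FRET signal (665/620 ratio and 620 channel reported). Cells were CHO-M1, given carbachol (50 uM as added) plus 50mM LiCl, pH 7.4, 30 min, 37C; compounds titrated up to 46 uM; AC50 by Hill equation.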
HPGD block: HPGD (human) dehydrogenase inhibition; purified HPGD, NADH fluorescence kinetic, PGE2 substrate; Potency, µM, for the others: top-dose activity change, negative = inhibition, usual class: inhibitors; 150,000 compounds, 4.3% hits; active = well fitted inhibition curve with a large enough effect, not every such curve was filed as active; inconclusive = small, poorly fitted or top-dose-only effect, or another doubt; inactive = no such curve, though single readings can be large or run the other way; also: potency is read from the fitted curve at half-maximal effect; % is scaled to controls: 0 for no effect and ±100 for the full control effect
Target sequence (P15428 whole entry, looked up): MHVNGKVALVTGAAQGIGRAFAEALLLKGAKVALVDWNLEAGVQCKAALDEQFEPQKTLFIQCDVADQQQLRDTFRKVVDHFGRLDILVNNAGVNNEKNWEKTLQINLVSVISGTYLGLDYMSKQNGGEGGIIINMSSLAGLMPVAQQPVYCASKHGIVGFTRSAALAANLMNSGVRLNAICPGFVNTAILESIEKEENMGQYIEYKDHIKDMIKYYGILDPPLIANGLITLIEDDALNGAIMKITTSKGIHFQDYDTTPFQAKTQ
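20 nM HPGD preincubated 15 min at room temperature with compound in 50 mM Tris-HCl pH 8, 0.01% Tween 20. Started with 1 mM NAD+ and 30 uM prostaglandin E2; NADH fluorescence (360/450 nm) read 5 times over 30-s intervals, last minus first.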
Starred values were filed as active, the others as inactive; ? = inconclusive; . = no result shown; [ ] = remark or other dose. Unless noted, calls follow the shape of the dose curve; as a rule, active = well fitted curve in the direction sought with a large enough effect; inconclusive = small, poorly fitted or top-dose-only effect, or another doubt; inactive = no such curve, though single readings can be large; an effect the other way counts as inactive or inconclusive.

SMILES | HttQ103 aggreg | IMPase Li cell | HTT cytoprotect | ALDH1A1 block | IMPase inh | HPGD block
CCCCCC/C=C1\CC(C(=O)OCC)Oc2ccccc21 (stereo not drawn) (tested in a mixture with another compound) | . | 12% | -43% | 4% | . | -12%
CC1(C)OC(=O)C(=CNCC(O)c2ccccc2)C(=O)O1 (stereo not drawn) | 5% | -18%[38.3 µM] | -31% | 11µM* | 3 | -18%
O=C(c1ccco1)N1CCN(C(=O)c2ccc(COc3ccc4c(c3)CCC4)o2)CC1 | -21% | 21%[38.3 µM] | -49% | 28µM* | 6 | 28µM*
COc1ccc(-c2cc(C(=O)OCC(=O)c3cccc(OC)c3)c3cccc(Cl)c3n2)cc1 | . | . | . | . | 0 | .
CCCC(=O)NNC(=O)c1ccoc1C | 7% | -5% | . | 10% | . | -6%
COc1ccc2c(c1)-c1nc(N)sc1CC2 | -14%[9.22 µM] | -2% | 5%[10 µM] | ? | . | .
COc1cc(/C=C/C(=O)N2CCC=CC2=O)cc(OC)c1OC | . | 5% | . | 10µM* | . | -24%
O=C(OCn1ncc(Cl)c(Cl)c1=O)c1ccc(F)cc1 | ? | -4%[38.3 µM] | -91% | 1.1µM* | -3 | -13%
CCOC(=O)c1ccc(N2C(=O)CC(NC3CCN(C(=O)c4cccc(Cl)c4)CC3)C2=O)cc1 (stereo not drawn) | 11% | 19%[38.3 µM] | ? | 13µM* | -2 | -8%
CCOCC(=O)Nc1nc2c(s1)C(=O)CC(C)(C)C2 | -26% | 13%[38.3 µM] | -9% | ? | ? | ?
Cc1cc(C)n(-c2nc3cc(Cl)ccc3nc2Nc2ccc(C)c(F)c2)n1 | . | . | . | . | 13 | .
N[C@@H](C(=O)O)c1ccc(O)c(C(=O)O)c1 | . | 8% | -19% | ? | -2 | ?
COc1ccc(-c2coc3cc(O)ccc3c2=O)c(OC)c1O | . | 2% | . | ? | . | ?
Cc1ccccc1OCc1nnc(SCC(=O)Nc2ccc3c(c2)oc2ccccc23)n1C | -8% | 10%[38.3 µM] | -2%[10 µM] | 14µM* | -2 | ?
CC(C)Nc1ncnc2ccc(Br)cc12 | 6.3µM* | -10% | . | -16% | . | -10%
CCN(CC(=O)NCc1ccc(F)cc1)Cc1nc2cc(Cl)ccc2c(=O)[nH]1 | 17% | 28%[38.3 µM] | 29% | 22µM* | 12 | 32µM*
C[N+](C)(N)CCC[N+](C)(C)N | . | 5% | -9%[10 µM] | -2%[13.5 µM] | . | -7%
O=[N+]([O-])c1ccc(/C=N/N/C(=N/c2ccccn2)c2ccccn2)cc1 | ? | 4%[38.3 µM] | -28% | ? | 9 | 28µM*
COC(=O)N1CCC2(CC1)CN(C(=O)Nc1cccc(C#N)c1)C2 | . | 5% | -14% | -11% | . | -25%
S=C(c1ccc(-c2ccccc2Cl)o1)N1CCOCC1 | -4% | 26%[38.3 µM] | -25% | 7.9µM* | ? | 8.9µM*
COc1ccc(C(=O)/C=C/Nc2ccc(S(=O)(=O)Nc3cccc(C(C)=O)c3)cc2)cc1 | ? | 15% | ? | ? | -5 | ?
S=C(NCC1CCCO1)Nc1ccc(Cl)cc1Cl (stereo not drawn) | 12% | 0% | 22%[10 µM] | -5% | . | 28µM*
Cc1ccc(NC(=O)N/C=C/c2ccc(Cl)cc2)cc1 | -3% | -19%[38.3 µM] | -4% | 22µM* | 8 | -14%
N/C(=N\OC(=O)c1cccc2ccccc12)c1ccncc1 | 3%[9.22 µM] | . | 0%[10 µM] | . | . | .
Cc1cc(S(N)(=O)=O)c(N)c(S(N)(=O)=O)c1 | 0%[9.22 µM] | . | -18%[10 µM] | ? | . | .
SMILES | HttQ103 aggreg | IMPase Li cell | HTT cytoprotect | ALDH1A1 block | IMPase inh | HPGD block
O=C1COc2ccc(C(=O)C[n+]3cccc(O)c3)cc2N1 | -24%[9.22 µM] | . | -7%[10 µM] | 20µM* | . | .
Cc1ccccc1CC1S/C(=N/N=C/c2ccco2)NC1=O (stereo not drawn) | -7%[9.22 µM] | . | -5%[10 µM] | . | . | .
O=C(c1ccco1)N1CCC2(CCCN(Cc3ccccc3)C2)CC1 | . | 33% | 14% | 28µM* | . | -2%
C1CSC2(N1)C1CC3CC(C1)CC2C3 (stereo not drawn) | . | 6%[38.3 µM] | 1.6µM* | 5% | 1 | -11%
CCN(CC)S(=O)(=O)c1ccc(NC(=O)COC(=O)CCc2cc(OC)c(OC)c(OC)c2)cc1 | 12% | 3% | 3%[1.9 µM] | 2.5µM* | 6 | -5%
O=C(N/N=C/c1ccncc1)c1cccc(NC(=O)c2ccccc2Cl)c1 | -4% | 11% | 16%[10 µM] | 13µM* | . | -16%
CC(C)C[C@@H](CC(=O)N[C@H](CC(=O)N[C@@H]1CCCC[C@H]1C(=O)N[C@H](CC(=O)N[C@@H](CCC(=O)O)CC(=O)O)Cc1ccccc1)C(C)C)NC(=O)[C@@H]1CNCC[C@H]1N | . | 9% | -3%[1.9 µM] | -14% | . | -3%
CC(=O)N(CCC(c1ccccc1)c1ccco1)Cc1cccs1 (stereo not drawn) | ? | 35%[38.3 µM] | -6% | 1.4µM* | 9 | 28µM*
COC(=O)C/C=C\[C@@H](C)[C@@H]1C=C[C@H](OC(C)=O)[C@H](COC(C)=O)O1 | . | . | -32%[10 µM] | -9%[13.5 µM] | . | .
O=C(CCC1CCCCC1)Nc1ccccc1-c1ccccc1 | 6% | 13%[38.3 µM] | -24% | ? | -4 | -16%
Cc1ccc(-c2nnc3sc(CCc4ccccc4)nn23)cc1 | -9% | 43%[38.3 µM] | 8% | 3.5µM* | 3 | 14µM*
CN(C)CCNc1ccccn1 | . | 1% | 5%[10 µM] | 14%[13.5 µM] | . | -9%
COC(=O)c1ccc(NC(=O)c2ccccc2)o1 | 13% | 12%[38.3 µM] | 0% | -12% | -6 | 32µM*
O=C(C[N+]1(CC#Cc2ccccc2)CCCCC1)c1ccc(Cl)cc1 | -21% | 15% | 5% | 22µM* | . | .
COc1ccc(OC)c(CNc2nc3ccccc3n2CCN2CCCCC2)c1 | 6% | 15%[38.3 µM] | 7% | -13% | 1 | -9%
COCCn1c(=O)c(-c2cc(F)cc(F)c2)nc2cnc(N3CCOCC3)nc21 | . | 1% | -12% | ? | . | .
